{
  "source": "PubChem BioAssay (NCI)",
  "note": "The panel holds about 83,000 compounds, 20% with a hit somewhere; the sample as a whole holds those more often.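 How to read the values: 0–100, growth inhibition (40 = 60% inhibited); 0, no net growth; -100 to 0, cell death (-40 = 40% of starting cells died; -100 = all dead).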 The source made the active and inactive calls. How the source made its calls: active means growth percent below 10; inactive means the rest.",
  "data": [
    {"system": "HL-60(TB) leukemia", "assay": "NCI-60 one-dose screen, 48 h (100 = growth as untreated, 0 = no growth, -100 = all killed)", "conditions": "10 µM unless noted", "values": [
      {"smiles": "Cc1c(Cl)ccc2c(C(=O)Cl)cc(-c3ccccc3)nc12", "growth": "88.9% (inactive)"},
      {"smiles": "CCN(CC)CCOc1ccc(/C(=C(\\C)c2ccc(Cl)cc2)c2ccc(Cl)cc2)cc1", "growth": "41.4% (inactive)"},
      {"smiles": "CC(=O)N(C)N=Nc1ccc(C)cc1", "growth": "117% (inactive)"},
      {"smiles": "N#C/C(=N\\Nc1ccc(Cl)cc1)C(=O)Nc1cc(-c2ccccc2)nn1-c1ccccc1", "growth": "27.5% (inactive)"},
      {"smiles": "CCCCCCCCCCCCCCCCCC1=NCCN1CCOC1=C(Cl)C(=O)c2ccccc2C1=O", "growth": "70.1% (inactive)"},
      {"smiles": "CCCNc1nc(C)[nH]c(=O)c1S", "growth": "92.1% (inactive)"},
      {"smiles": "N#Cc1c(-c2ccc(Cl)cc2)nc(NN2C(=O)c3ccccc3C2=O)nc1N1CCOCC1", "growth": "99.8% (inactive)"},
      {"smiles": "CCOC(=O)Nc1ccc2c(c1)/C(=N\\NC(=S)NC)c1ccccc1-2", "growth": "103% (inactive)"},
      {"smiles": "Brc1ccc(Oc2ccc(Nc3ncnc4onc(-c5ccccc5)c34)cc2)cc1", "growth": "101% (inactive)"},
      {"smiles": "Cc1cc(NCCCN(C)C)c2ccc3c(ccc4c(NCCCN(C)C)cc(C)nc43)c2n1", "growth": "-60.2% (active)"},
      {"smiles": "NC(=O)Nc1cc(-c2cccc(F)c2)sc1C(=O)N[C@H]1CCCNC1", "growth": "-29.9% (active)"},
      {"smiles": "Cn1c(=O)cc2c3c(c(NCCCO)ccc31)C(=O)c1ccccc1-2", "growth": "50.8% (inactive)"},
      {"smiles": "COc1ccc(-c2cn(-c3ccc(Cl)cc3)c(SCC(=O)c3ccc([N+](=O)[O-])cc3)n2)cc1", "growth": "84% (inactive)"},
      {"smiles": "C[C@@H](C[C@H](CC1CC1)c1ccccc1)c1ccc2ccccc2c1", "growth": "107% (inactive)"},
      {"smiles": "COc1cc(CN)ccc1O", "growth": "73.9% (inactive)"},
      {"smiles": "O=C1/C(=C\\c2ccc([N+](=O)[O-])cc2)CS(=O)(=O)C/C1=C/c1ccc([N+](=O)[O-])cc1", "growth": "-38.4% (active)"},
      {"smiles": "FC(F)(F)c1cc(-c2nnc3n2N=C(Cl)CS3)cc(C(F)(F)F)c1", "growth": "93.2% (inactive)"},
      {"smiles": "COC(=O)/C(CCC=C(C)C)=C1\\[C@@H](OC(C)=O)C[C@@]2(C)[C@H]1CC(=O)[C@H]1[C@@]3(C)CCC(N4CCCC4)[C@@H](C)[C@@H]3CC[C@@]12C", "note": "(stereo not given in full)", "growth": "-51.4% (active)"},
      {"smiles": "CCN(CC)c1ccc(/C=C(\\C#N)c2cc3ccccc3[nH]2)cc1", "growth": "45.6% (inactive)"},
      {"smiles": "CCCCCCCCCCCCCCCCCCOc1ccccc1CC(=O)OCC[N+]1(C)CCOCC1", "growth": "56.1% (inactive)"},
      {"smiles": "C=C1C(=O)O[C@H]2[C@H]1CC/C(C=Nc1c(N)cc(C(F)(F)F)cc1Br)=C\\CC[C@@]1(C)O[C@@H]21", "growth": "-13.1% (active)"},
      {"smiles": "COc1ccc(Cn2cc(COc3cc(/C=C/C(=O)c4cc(OC)c(OC)c(OC)c4)ccc3OC)nn2)cc1", "growth": "80.3% (inactive)"},
      {"smiles": "N#CSCc1c(Cl)cccc1Cl", "growth": "88.9% (inactive)"},
      {"smiles": "CC/C(=C(/c1ccc(Cl)cc1)c1ccc(OCCN(C)C)cc1)c1ccc(Cl)cc1", "growth": "64.9% (inactive)"},
      {"smiles": "O[C@@H]1CCO[C@H](c2ccc3ccccc3c2)C1", "growth": "102% (inactive)"},
      {"smiles": "N=C1C=C(N)C(=O)c2ccccc21", "growth": "-32.8% (active)"},
      {"smiles": "COc1cc(/C=C/C(=O)Nc2ccc3c(c2)/C(=C\\c2cccn2C)C(=O)N3)cc(OC)c1OC", "growth": "40.6% (inactive)"},
      {"smiles": "COC(=O)c1c2c(c(C)[n+]([O-])c1C)C(=O)C=C(NCc1cccc(Cl)c1)C2=O", "growth": "-31.8% (active)"},
      {"smiles": "Cc1cc(N2CCCC2)nc(NCc2cc(Nc3ccnc4cc(Cl)ccc34)ccc2F)n1", "growth": "-61.1% (active)"},
      {"smiles": "O=C(/C(=C/c1ccccc1)CN1CCCCC1)c1ccccc1", "growth": "-16.4% (active)"},
      {"smiles": "CCOC(=O)c1cnc2ccc(Br)cc2c1Nc1cccc(S(N)(=O)=O)c1", "growth": "99.5% (inactive)"},
      {"smiles": "CN1C(=O)N(C)C2(c3ccccc3)n3c(s/c(=C\\c4ccccc4)c3=O)=NNC12c1ccccc1", "note": "(stereo not given)", "growth": "90.1% (inactive)"},
      {"smiles": "C/C=C/CC(C)C(O)C1C(=O)NC(CC)C(=O)N(C)CC(=O)N(C)C(CC(C)C)C(=O)NC(C(C)C)C(=O)N(C)C(CC(C)C)C(=O)NC(C)C(=O)NC(C)C(=O)N(C)C(CC(C)C)C(=O)N(C)C(CC(C)C)C(=O)N(C)C(C(C)C)C(=O)N1C", "note": "(stereo not given)", "growth": "-9.23% (active)"},
      {"smiles": "O=C(/C=C/c1cccc(Nc2ccnc3cc(Cl)ccc23)c1)c1ccc(Cl)cc1", "growth": "47.6% (inactive)"},
      {"smiles": "Cc1ccc(NS(=O)(=O)c2ccc3c(c2)C(=O)CC(c2ccc(C(=O)C(C)C)cc2)N3)cc1C", "note": "(stereo not given)", "growth": "61.4% (inactive)"},
      {"smiles": "C[C@@H](O)[C@H]1C(=O)N2C(C(=O)O)=C(SC3CN[C@H](C(=O)N(C)C)C3)[C@H](C)[C@H]12", "note": "(stereo not given in full)", "growth": "87% (inactive)"},
      {"smiles": "O=C(NC(=S)NNC(=S)NNc1ccccc1)c1ccccc1", "growth": "0.166% (active)"},
      {"smiles": "COc1ccc(C(=O)c2cc(C)c(OC)c(C)c2)cc1OC(=O)CCl", "growth": "-43.6% (active)"},
      {"smiles": "COc1ccc(NC(=O)c2sc3nc(C)c(C(O)c4ccccc4)cc3c2N)cc1", "note": "(stereo not given)", "growth": "-51.9% (active)"},
      {"smiles": "CC(Cc1cccc2ccccc12)C(N)=O", "note": "(stereo not given)", "growth": "99.5% (inactive)"}
    ]}
  ]
}
